Reference: PubChem BioAssay (NCI)
Compounds without any hit were thinned out: in the full panel of roughly 83,000, 20% have a hit.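 Growth was measured after 48 h exposure to one concentration of compound in 96-well plates. Values under 10 count as active.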 A number with no mark means an inactive call. Calls of active or inactive are those of the source.

Each molecule was assayed on DU-145 prostate (assay: NCI-60 one-dose screen, 48 h (100 = growth as untreated, 0 = no growth, -100 = all killed)). Details: 10 µM unless noted.

With COC(=O)c1oc2c(C(=O)/C=C/c3ccc(OC)cc3)c(OCCN3CCOCC3)ccc2c1C as the molecule, how does the growth read?
The growth was 1.8% (active).

With CN(C)c1ccc(/C=N/n2c(-c3cc(F)c(Cl)cc3Cl)nn(CN3CCOCC3)c2=S)cc1 as the molecule, how does the growth read?
The growth was 106%.

For CS(=O)(=O)OCC(COS(C)(=O)=O)C(c1ccccc1)c1ccccc1, which growth is on record?
Its growth is 129%.

Which growth does the source give for Nc1ncnc2c1c(C(F)(F)F)cn2[C@@H]1O[C@H](CO)[C@@H](O)[C@H]1O here?
Its growth is 17.9%.

How did the growth turn out when Cc1nccc2c3ccc(OCc4cn(Cc5ccc(Br)cc5)nn4)cc3n(CCCc3ccccc3)c12 was run?
Its growth is 91.9%.

For [2H]c1nc(Nc2ncc(F)c(-c3cc(F)c4nc(C)n(C(C)C)c4c3)n2)c([2H])c([2H])c1CN1CCN(CC)CC1, which growth is on record?
The growth was 59%.

COc1cc(/C=C2/Oc3cc4occc4c(OC)c3C2=O)ccc1OCC(=O)Nc1ccncc1 was tested. Which growth did it give?
Its growth is 112%.

Which growth does the source give for COc1ccc2c(c1)OC(N)=C(C#N)C2c1ccc(F)cc1 (stereo unspecified) here?
Its growth is 36.8%.

With CCCCCCCCCCCCCCCCNc1ccccc1 as the molecule, how does the growth read?
Its growth is 107%.

How did the growth turn out when O=C(Nc1ccc(-n2ccc3c(NC(=O)c4ccccc4)ncnc32)cc1)c1cccc(C(F)(F)F)c1 was run?
The growth was 35.1%.

With COc1ccc(/C(Cl)=N/N=C(\Cl)c2cc(OC)c(OC)c(OC)c2)cc1OC(C)=O as the molecule, how does the growth read?
The growth was 95.3%.

For O=C1C(Cl)=C(Nc2ccccc2)C(=O)C(Cl)=C1Nc1ccccc1, which growth is on record?
Its growth is 121%.

For O=C(Nc1ccc(-n2cc(-c3ccncc3)c(-c3ccc(O)c(Cl)c3)n2)cc1)c1cc(C(F)(F)F)cc(C(F)(F)F)c1, which growth is on record?
Its growth is 65%.

For CCn1c(C)nc([N+](=O)[O-])c1Sc1nc(N)nc2nc[nH]c12, which growth is on record?
Its growth is 24.4%.

Which growth does the source give for Cc1cn(C2CC(N=[N+]=[N-])C(COP(=O)(O)OP(=O)(O)OP(=O)(O)O)O2)c(=O)[nH]c1=O (stereo unspecified) here?
Its growth is 114%.

Which growth does the source give for COc1cc(/C=C\c2cc(/C=C\c3ccc(O)c(OC)c3)n(C(=O)CNc3ccccc3OC)n2)ccc1O here?
The growth was 95.3%.

Which growth does the source give for COc1ccc(Cl)cc1NC(=O)c1cc2c([nH]1)-c1nc(NC(=O)C(C)C)sc1CC2 here?
The growth was 96.2%.

Which growth does the source give for O=C(/C=C/c1ccco1)c1cccc(Nc2nc(Nc3ccccc3)nc(Nc3ccccc3)n2)c1 here?
Its growth is 95%.

With O=C(Nc1ccc(-n2ccc3c(NC(=O)c4ccccc4)ncnc32)cc1)Nc1ccc(Cl)c(C(F)(F)F)c1 as the molecule, how does the growth read?
The growth was -22.7% (active).

With CN(C)CCCOc1c(Br)cc(/C=C/C(=O)N(C)CCc2cc(Br)c(OCCCN(C)C)c(Br)c2)cc1Br as the molecule, how does the growth read?
The growth was 40.5%.

Which growth does the source give for C=C(C)[C@@H]1C/C=C(\COC(=O)[C@H](OC(C)=O)C(NC(=O)c2ccccc2)c2ccccc2)CC[C@H]2O[C@]2(C)CC/C=C(\C)CC1 (stereo partly specified) here?
The growth was 86.6% [5 µM].

With COc1ccc(Cl)cc1NC(=O)c1cc2c([nH]1)-c1nc(NC(=O)C(C)(C)C)sc1CC2 as the molecule, how does the growth read?
Its growth is 59.9%.

How did the growth turn out when CC1CCC(C(C)C)C(NN)C1 (stereo unspecified) was run?
Its growth is 109%.

How did the growth turn out when Cl[C@@H]1CCO[C@H](c2cc3ccccc3c3ccccc23)C1 was run?
Its growth is 102%.

C[C@]12CC[C@@H]3c4ccc(O)c(N)c4CC[C@H]3[C@@H]1CC[C@@H]2O was tested. Which growth did it give?
Its growth is 110%.

Which growth does the source give for COc1ccc(/C=C/C(=O)c2ccc(-n3cc(CN4CCN(c5cc6c(cc5F)c(=O)c(C(=O)O)cn6C5CC5)CC4)nn3)cc2)cc1OC here?
The growth was 45.8%.

COc1ccc(-c2nn(-c3ccc(NC(=O)c4ccc(Cl)c(C(F)(F)F)c4)cc3)cc2-c2ccncc2)cc1Cl was tested. Which growth did it give?
The growth was 45%.

For O=C(O)c1cc2ccccc2cc1Nc1ccccc1, which growth is on record?
Its growth is 113%.

With COc1ccc(Cn2cc3c(c2-c2cc(OC)c(OC)c(OC)c2)CCc2c(CO)noc2-3)cc1 as the molecule, how does the growth read?
Its growth is 19.4%.

How did the growth turn out when COc1cc(C(=O)N2CCN(C(=O)c3cc(OC)c(OCc4ccccc4)cc3N)CC2)c(N)cc1OCc1ccccc1 was run?
The growth was 111%.

For Nc1ccc(S(=O)(=O)Nc2ccnn2-c2ccccc2)cc1, which growth is on record?
The growth was 118%.

With COc1ccc(-c2nnc(SCC(=O)Nc3ccc(C(=O)/C=C/c4ccccc4)cc3)o2)cc1OC as the molecule, how does the growth read?
Its growth is 96.7%.

With CCC(N)(C(=O)O)c1ccc(F)cc1 (stereo unspecified) as the molecule, how does the growth read?
Its growth is 108%.

Which growth does the source give for COc1ccc(-c2c(C#N)cnc(N)c2-c2nc3cc(C)c(C)cc3[nH]2)cc1 here?
Its growth is 37.4%.

CC(C)(C)NCC(O)COc1c(Br)c(Br)c(Br)c2c1OC(C)(C)C2 (stereo unspecified) was tested. Which growth did it give?
Its growth is -59.5% (active).

For O=C1/C(=C/c2cccc3cnccc23)Cc2cc(F)ccc21, which growth is on record?
Its growth is 104%.

Which growth does the source give for COC(OC)C1(c2ccccc2)NC(=O)NC1=O (stereo unspecified) here?
The growth was 120%.

How did the growth turn out when c1cncc(-c2nc3ccccc3[nH]2)c1 was run?
The growth was 112%.

Each molecule was assayed on K-562 leukemia in the same assay as above. Details: 10 µM unless noted.

How did the growth turn out when COC(=O)c1oc2c(C(=O)/C=C/c3ccc(OC)cc3)c(OCCN3CCOCC3)ccc2c1C was run?
The growth was -37.3% (active).

With CN(C)c1ccc(/C=N/n2c(-c3cc(F)c(Cl)cc3Cl)nn(CN3CCOCC3)c2=S)cc1 as the molecule, how does the growth read?
The growth was 82.7%.

Which growth does the source give for CS(=O)(=O)OCC(COS(C)(=O)=O)C(c1ccccc1)c1ccccc1 here?
The growth was 101%.

For Nc1ncnc2c1c(C(F)(F)F)cn2[C@@H]1O[C@H](CO)[C@@H](O)[C@H]1O, which growth is on record?
The growth was 5.69% (active).

With Cc1nccc2c3ccc(OCc4cn(Cc5ccc(Br)cc5)nn4)cc3n(CCCc3ccccc3)c12 as the molecule, how does the growth read?
The growth was 75.5%.

For [2H]c1nc(Nc2ncc(F)c(-c3cc(F)c4nc(C)n(C(C)C)c4c3)n2)c([2H])c([2H])c1CN1CCN(CC)CC1, which growth is on record?
The growth was -15.9% (active).

For COc1cc(/C=C2/Oc3cc4occc4c(OC)c3C2=O)ccc1OCC(=O)Nc1ccncc1, which growth is on record?
Its growth is 107%.

COc1ccc2c(c1)OC(N)=C(C#N)C2c1ccc(F)cc1 (stereo unspecified) was tested. Which growth did it give?
The growth was 12%.

Which growth does the source give for CCCCCCCCCCCCCCCCNc1ccccc1 here?
The growth was 79.8%.

With O=C(Nc1ccc(-n2ccc3c(NC(=O)c4ccccc4)ncnc32)cc1)c1cccc(C(F)(F)F)c1 as the molecule, how does the growth read?
Its growth is 28.7%.

For COc1ccc(/C(Cl)=N/N=C(\Cl)c2cc(OC)c(OC)c(OC)c2)cc1OC(C)=O, which growth is on record?
Its growth is 97.3%.

For O=C1C(Cl)=C(Nc2ccccc2)C(=O)C(Cl)=C1Nc1ccccc1, which growth is on record?
The growth was 103%.

How did the growth turn out when O=C(Nc1ccc(-n2cc(-c3ccncc3)c(-c3ccc(O)c(Cl)c3)n2)cc1)c1cc(C(F)(F)F)cc(C(F)(F)F)c1 was run?
The growth was 36.7%.

For CCn1c(C)nc([N+](=O)[O-])c1Sc1nc(N)nc2nc[nH]c12, which growth is on record?
Its growth is 17.3%.

Cc1cn(C2CC(N=[N+]=[N-])C(COP(=O)(O)OP(=O)(O)OP(=O)(O)O)O2)c(=O)[nH]c1=O (stereo unspecified) was tested. Which growth did it give?
Its growth is 83.5%.

COc1cc(/C=C\c2cc(/C=C\c3ccc(O)c(OC)c3)n(C(=O)CNc3ccccc3OC)n2)ccc1O was tested. Which growth did it give?
The growth was 19.4%.

For COc1ccc(Cl)cc1NC(=O)c1cc2c([nH]1)-c1nc(NC(=O)C(C)C)sc1CC2, which growth is on record?
Its growth is 76.4%.

For O=C(/C=C/c1ccco1)c1cccc(Nc2nc(Nc3ccccc3)nc(Nc3ccccc3)n2)c1, which growth is on record?
The growth was 64.4%.

How did the growth turn out when O=C(Nc1ccc(-n2ccc3c(NC(=O)c4ccccc4)ncnc32)cc1)Nc1ccc(Cl)c(C(F)(F)F)c1 was run?
The growth was 0.237% (active).

With CN(C)CCCOc1c(Br)cc(/C=C/C(=O)N(C)CCc2cc(Br)c(OCCCN(C)C)c(Br)c2)cc1Br as the molecule, how does the growth read?
The growth was -48.7% (active).

For C=C(C)[C@@H]1C/C=C(\COC(=O)[C@H](OC(C)=O)C(NC(=O)c2ccccc2)c2ccccc2)CC[C@H]2O[C@]2(C)CC/C=C(\C)CC1 (stereo partly specified), which growth is on record?
Its growth is 14.7% [5 µM].

COc1ccc(Cl)cc1NC(=O)c1cc2c([nH]1)-c1nc(NC(=O)C(C)(C)C)sc1CC2 was tested. Which growth did it give?
The growth was 10.6%.

Which growth does the source give for CC1CCC(C(C)C)C(NN)C1 (stereo unspecified) here?
The growth was 92.2%.

How did the growth turn out when Cl[C@@H]1CCO[C@H](c2cc3ccccc3c3ccccc23)C1 was run?
The growth was 95.5%.

How did the growth turn out when C[C@]12CC[C@@H]3c4ccc(O)c(N)c4CC[C@H]3[C@@H]1CC[C@@H]2O was run?
Its growth is 79.8%.

Which growth does the source give for COc1ccc(/C=C/C(=O)c2ccc(-n3cc(CN4CCN(c5cc6c(cc5F)c(=O)c(C(=O)O)cn6C5CC5)CC4)nn3)cc2)cc1OC here?
Its growth is 7.81% (active).

For COc1ccc(-c2nn(-c3ccc(NC(=O)c4ccc(Cl)c(C(F)(F)F)c4)cc3)cc2-c2ccncc2)cc1Cl, which growth is on record?
The growth was 0.122% (active).

O=C(O)c1cc2ccccc2cc1Nc1ccccc1 was tested. Which growth did it give?
The growth was 98.3%.

For COc1ccc(Cn2cc3c(c2-c2cc(OC)c(OC)c(OC)c2)CCc2c(CO)noc2-3)cc1, which growth is on record?
Its growth is 7.1% (active).

For COc1cc(C(=O)N2CCN(C(=O)c3cc(OC)c(OCc4ccccc4)cc3N)CC2)c(N)cc1OCc1ccccc1, which growth is on record?
Its growth is 7.24% (active).

With Nc1ccc(S(=O)(=O)Nc2ccnn2-c2ccccc2)cc1 as the molecule, how does the growth read?
The growth was 89%.

COc1ccc(-c2nnc(SCC(=O)Nc3ccc(C(=O)/C=C/c4ccccc4)cc3)o2)cc1OC was tested. Which growth did it give?
The growth was 95.4%.

How did the growth turn out when CCC(N)(C(=O)O)c1ccc(F)cc1 (stereo unspecified) was run?
The growth was 91.9%.

How did the growth turn out when COc1ccc(-c2c(C#N)cnc(N)c2-c2nc3cc(C)c(C)cc3[nH]2)cc1 was run?
The growth was 51.6%.

For CC(C)(C)NCC(O)COc1c(Br)c(Br)c(Br)c2c1OC(C)(C)C2 (stereo unspecified), which growth is on record?
The growth was -34.9% (active).

Which growth does the source give for O=C1/C(=C/c2cccc3cnccc23)Cc2cc(F)ccc21 here?
Its growth is 96.1%.

COC(OC)C1(c2ccccc2)NC(=O)NC1=O (stereo unspecified) was tested. Which growth did it give?
The growth was 112%.

With c1cncc(-c2nc3ccccc3[nH]2)c1 as the molecule, how does the growth read?
Its growth is 102%.
